Bioassay records deposited in PubChem by several laboratories.
EP2 modulator – EP2 receptor modulators, cAMP readout, primary screen, cell-based, HTRF cAMP, PGE2 stimulation; AID 940, 2007; actives 0.83% (n = 260,000); induction, % at 25 µM; EP2-expressing cells, cAMP HTRF FRET, PGE2 co-stimulation; Prostaglandin E2 receptor EP2 subtype (Homo sapiens), P43116;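 active = compounds whose cAMP rise, as percent of the full-agonist control response, exceeds 60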;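 note: rat C6 glioma line stably carrying human EP2 under a CMV promoter; the protocol text gives 20 µM as final concentration; 100% = response of wells given 1 µM PGE2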
KCC2 mod – KCC2 cotransporter modulators, thallium flux, primary screen, cell-based, HEK293 KCC2, FluoZin-2 fluorescence, MLSMR. Solute carrier family 12 member 5 (Homo sapiens), Q9H2X9. KCC2 cells, thallium flux FluoZin-2 fluorescence. B-score of Tl+ flux slope (higher = more flux/activation; lower = inhibition) at 10 µM. actives 2.2% (n = 190,000);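 active = thallium flux slope and its plate-corrected score both differing from the plate sample mean at a set confidence after two filtering rounds, in either direction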;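 note: slope of fluorescence scaled to starting intensity during 10 to 20 s after thallium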
PGE2 EP2 inh – human EP2 receptor antagonists, primary screen, TR-FRET cAMP, C6 glioma cells. Prostaglandin E2 receptor EP2 subtype (Homo sapiens), P43116. C6 glioma cells expressing human EP2; cells stimulated with saturating PGE2. inhibition, % at 25 µM. actives 0.52% (n = 260,000);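 active = percent inhibition above 40 after rounding to a whole number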;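 note: rat C6 glioma host cells with rolipram phosphodiesterase inhibitor present; the protocol text gives 20 µM as final concentration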
S1P3 antagonist – S1P3 receptor antagonists, primary screen, cell-based; Sphingosine 1-phosphate receptor 3 (Homo sapiens), Q99500; CHO S1P3 NFAT-BLA reporter, FRET fluorescence, antagonist mode; inhibition, % at 4.98 µM; actives 0.27% (n = 170,000);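 active = inhibition above the plate cutoff, the mean inhibition of test wells on that plate plus 3 SD, cut at about 28% in these data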;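 note: cells challenged with S1P at its EC80 of 0.8 µM; blue over green emission ratio from cleaved BLA substrate after 4 h stimulation; 0% = S1P-stimulated wells and 100% = unstimulated DMSO-only wells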
Target sequence (Q99500 whole entry, looked up): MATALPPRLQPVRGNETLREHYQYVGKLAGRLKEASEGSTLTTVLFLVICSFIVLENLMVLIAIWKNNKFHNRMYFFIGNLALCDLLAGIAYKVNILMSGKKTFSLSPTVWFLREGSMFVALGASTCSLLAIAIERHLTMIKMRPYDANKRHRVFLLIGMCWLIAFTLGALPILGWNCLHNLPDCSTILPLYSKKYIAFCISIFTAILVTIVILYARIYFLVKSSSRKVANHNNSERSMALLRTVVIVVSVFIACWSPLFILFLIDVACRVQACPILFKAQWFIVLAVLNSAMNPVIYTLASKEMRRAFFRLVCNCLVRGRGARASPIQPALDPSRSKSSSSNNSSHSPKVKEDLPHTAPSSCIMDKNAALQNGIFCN
An asterisk follows results filed as active; ! = a repeat was not active. Compounds with a hit are over-represented: about 3.1% of the library has one in this group of screens.

`Cc1ccc(-c2oc3ncnc(N)c3c2-c2ccc(C)cc2)cc1` gave EP2 modulator 61*, KCC2 mod 1.9, PGE2 EP2 inh 5 and S1P3 antagonist -22.
Screening CCOc1ccccc1-n1c(SCC(=O)N2CCCCC2)nnc1-c1cccnc1 returned EP2 modulator -25 and PGE2 EP2 inh 6.
`CC(C)CNC(=S)NC(=O)c1ccc([N+](=O)[O-])cc1` gave EP2 modulator 11, KCC2 mod 20* and PGE2 EP2 inh 15.
For Cc1ccc2cc(C#N)c(=S)[nH]c2c1 the results were EP2 modulator -35 and PGE2 EP2 inh 14.
Screening CN(C)c1ccc(/C=C/c2ccc3ccccc3[n+]2C)cc1 returned EP2 modulator -25, KCC2 mod -1, PGE2 EP2 inh 100* and S1P3 antagonist 15.
For COc1ccc(NC(=O)c2cccnc2N2CCCCC2)cc1 the results were EP2 modulator -6, KCC2 mod 1.7, PGE2 EP2 inh 12 and S1P3 antagonist -3.
`COc1ccc2c(Cc3c4ccccc4cc4ccccc34)cncc2c1O` gave EP2 modulator 28 and PGE2 EP2 inh 40*.
`O=C(Nc1scc(-c2ccccc2)c1C(=O)O)c1cccs1` gave EP2 modulator -139 and PGE2 EP2 inh 7.
For COc1ccc(NC(=O)CSc2ccc(-c3nc4ccccc4[nH]3)cn2)c(OC)c1 the results were EP2 modulator -40 and PGE2 EP2 inh 21.
COc1ccc(N=c2oc3ccccc3cc2C(=O)NCc2ccco2)cc1 was read as EP2 modulator 78* and PGE2 EP2 inh 11.
COc1cc(O)c(C(=O)/C=C/c2ccc(OC)c(O)c2)c(OC)c1 was read as EP2 modulator -3 and PGE2 EP2 inh 57*.
For O=C(NC(=S)Nc1ccc2c(c1)OCO2)c1ccccc1 the results were EP2 modulator -51 and PGE2 EP2 inh 15.
`C[C@]1(c2ccccc2)O[C@@H]2C[C@H]3[C@@H]4CCC5=CC(=O)C=C[C@@]5(C)[C@@]4(F)[C@H](O)C[C@]3(C)[C@]2(C(=O)CO)O1` gave EP2 modulator 2 and PGE2 EP2 inh 51*.
For CCCC(=O)Nc1nc(-c2ccc3c(c2)CCN3C(=O)C2CC2)cs1 the results were EP2 modulator 11 and PGE2 EP2 inh 16.
N#Cc1c(NC(=O)c2cccnc2)sc2c1CCC2 was read as EP2 modulator -27, KCC2 mod 0.085 and PGE2 EP2 inh 12.
`CCOC(=O)C1CCN(C(=O)CN(c2cccc(Cl)c2C)S(C)(=O)=O)CC1` gave EP2 modulator -14 and PGE2 EP2 inh 7.
`CC(C)(C)n1nnnc1C(c1cccnc1)N(CCc1ccccc1)Cc1cccs1` (configuration not stated) gave EP2 modulator 63* and PGE2 EP2 inh 8.
For S=C(Nc1ccccc1Oc1ccccc1)Nc1cccc(Cl)c1Cl the results were EP2 modulator 1, KCC2 mod 31*, PGE2 EP2 inh 6 and S1P3 antagonist -12.
`O=C1OC2(CCCCC2)OC(=O)C1=CNc1nc2ccccc2s1` gave EP2 modulator 24, KCC2 mod 3.7* and PGE2 EP2 inh 11.
For COc1ccc(/C=N/NC(=O)c2cc(C34CC5CC(CC(C5)C3)C4)[nH]n2)cc1OC the results were EP2 modulator -15, KCC2 mod 0.73, PGE2 EP2 inh 1 and S1P3 antagonist -8.
For COC(=O)C(C)N(C(=O)c1cccc2ccccc12)c1c(C)cccc1C (configuration not stated) the results were EP2 modulator 56, KCC2 mod -3.7* and PGE2 EP2 inh 8.
`Cn1c(CN2CCCC2)nc2cc(NC(=O)COc3ccccc3)ccc21` gave EP2 modulator 3, KCC2 mod 0.04 and PGE2 EP2 inh 6.
`COc1ccccc1NC(=O)C(=O)NNC(=O)c1ccco1` gave EP2 modulator 10, KCC2 mod 8.3* and PGE2 EP2 inh 5.
Screening CCSc1nc2ccccc2c(=O)n1Cc1ccc(F)cc1 returned EP2 modulator 65*, KCC2 mod -0.022, PGE2 EP2 inh 7 and S1P3 antagonist 2.
CCOc1ccccc1Nc1ncnc2c1cnn2-c1ccccc1 was read as PGE2 EP2 inh 3 and S1P3 antagonist 113*.
`CCC(C)(C)n1nnnc1C(C(C)C)N1CCN(c2cccc(C)c2C)CC1` (configuration not stated) gave EP2 modulator 32 and PGE2 EP2 inh 12.
For O=C(c1cc(COc2c(F)cccc2F)on1)N1CCC(c2ccccc2Cl)C1 (configuration not stated) the results were EP2 modulator -11, PGE2 EP2 inh 6 and S1P3 antagonist -38.
For COC(=O)NCC(c1cccnc1)N1CCN(c2ccccc2F)CC1 (configuration not stated) the results were EP2 modulator -8, KCC2 mod -0.045, PGE2 EP2 inh 6 and S1P3 antagonist 102*.
For O=C(Nc1nc2ccsc2c(=O)s1)c1ccc(Cl)cc1 the results were EP2 modulator -4, KCC2 mod 1.5, PGE2 EP2 inh 43* and S1P3 antagonist -1.
`CC1(C)CN=C(N(Cc2ccccc2)C(=O)Nc2ccccc2)S1` gave EP2 modulator 41, KCC2 mod -0.023, PGE2 EP2 inh 12 and S1P3 antagonist -14.
Screening CCOC(=O)CNC(=O)CSc1nnc(COc2ccccc2C)n1CC returned EP2 modulator -29 and PGE2 EP2 inh 10.
Screening O=C1NC(=S)S/C1=C/c1ccc(N2CCOCC2)o1 returned EP2 modulator 22, KCC2 mod -7.7*, PGE2 EP2 inh 18 and S1P3 antagonist -2.
For CCOC(=O)C1=C(C)N(c2ccc(OC)cc2)C(=O)/C1=C\c1ccc(O)c(OCC)c1 the results were EP2 modulator 31, KCC2 mod -0.41, PGE2 EP2 inh 41* and S1P3 antagonist -10.
COC(=O)c1ccc(CCc2cc(O)ccc2O)cc1 was read as EP2 modulator -5 and PGE2 EP2 inh 47*.
`CC1Cc2ccccc2N1C(=O)C1CCCN(S(=O)(=O)c2cccc3cccnc23)C1` (configuration not stated) gave EP2 modulator -12, PGE2 EP2 inh 5 and S1P3 antagonist 82*.
For CCSc1nc(O)cc(=O)[nH]1 the results were EP2 modulator 7, PGE2 EP2 inh 4 and S1P3 antagonist -4.
O=C(NCc1ccco1)c1ccc(Cn2c(=O)c3ccccc3n(Cc3ccc(Cl)cc3)c2=O)cc1 was read as EP2 modulator 21, KCC2 mod 0.28 and PGE2 EP2 inh 13.
For Cc1ncccc1-c1cc2cccnc2n1CCCNC(=O)C1CC1 the results were EP2 modulator -3 and PGE2 EP2 inh 5.
COCCn1c(=O)n(CC(=O)Nc2ccccc2Cl)c2cccnc21 was read as EP2 modulator 8.
`CC1CC(C)CN(C(=O)C(Cc2ccccc2)n2cccc2)C1` (configuration not stated) gave EP2 modulator 62*, KCC2 mod -0.14, PGE2 EP2 inh 8 and S1P3 antagonist -1.
